ELG1 DNA repair: qHTS screen for small molecules that inhibit ELG1-dependent DNA repair in human embryonic kidney (HEK293T) cells expressing luciferase-tagged ELG1 | HEK293T ELG1-luciferase reporter, luminescence, 16 h; DNA damage induced by 5-fluorouridine | Potency, µM (top dose mostly 46.1 µM), inactives show at the top dose activity change, negative = inhibition, most hits filed as inhibitors | 330,000 tested, 2.3% active | AID 504467, 2011; also: potency is read from the fitted curve at half-maximal effect; nearly all actives have a fitted effect of over 55% in size
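5-Fluorouridine DNA damage + compound/DMSO, 2,000 cells/well, 16 h, 37 °C/5% CO2. ONE-Glo, 30 min RT, luminescence. Readout = decrease in reporter signal.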
Sfp PPTase inh: qHTS Assay for Inhibitors of Bacillus subtilis Sfp phosphopantetheinyl transferase (PPTase); Biochemical Sfp PPTase activity, qHTS; Potency, µM, for the others: largest response in the series, negative = inhibition, usual class: inhibitors; 310,000 tested, 3.5% active; AID 1490, 2009;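 also: the enzyme is Sfp with the accession as filed and its product quenches rhodamine fluorescence; potency is read from the fitted curve at half-maximal effect; 0% = enzyme reaction without inhibitor and -100% = no enzyme wells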
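Compounds were incubated with enzyme (final 15 nM) for 15 min at room temperature before substrate addition started the reaction. Fluorescence at 525 nm excitation, 598 nm emission was recorded immediately and after 30 minutes.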
FBPA coupling cs: qHTS Assay for Inhibitors of Fructose-1,6-bisphosphate Aldolase from Giardia Lamblia: Coupling assay counterscreen | coupling enzyme system counterscreen, AmpLite Red fluorescence | activity change, negative = inhibition, % at 58.2 µM, hits read low | 290,000 tested, 0.67% active; in the data active = activity change below about -30%
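Counterscreen of the coupled detection system alone, without aldolase: glyceraldehyde-3-phosphate coupling enzymes plus AmpLite Red readout. Compounds at 57.5 uM final, 10 min RT preincubation, 20 min RT reaction, fluorescence 525/598 nm.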
Giardia killer: Small Molecules that selectively kill Giardia lamblia: qHTS; Giardia lamblia trophozoite viability; activity change, % at 7.66 µM, hits read low; 340,000 tested, 0.15% active; AID 540267, 2011; in the data active = activity change below about -80%; inconclusive = between about -30% and that limit;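 also: parasites exposed to compound for two days anaerobically before the ATP read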
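Killing of trophozoites was scored by loss of ATP luminescence after a 48 hrs anaerobic exposure to compounds at 37 deg C, using 100 cells per well.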
Active calls of the source: *; u = inconclusive; x = not tested or not shown. The list is not random: actives were taken first. Their share in the collection is about 5.5%. Unless noted, calls follow the shape of the dose curve; as a rule, active = well fitted curve in the direction sought with a large enough effect; inconclusive = small, poorly fitted or top-dose-only effect, or another doubt; inactive = no such curve, though single readings can be large; an effect the other way counts as inactive or inconclusive. Unless noted, % is scaled to controls: 0 for no effect and ±100 for the full control effect.

SMILES	ELG1 DNA repair	Sfp PPTase inh	FBPA coupling cs	Giardia killer
COc1ccccc1NC(=O)Cn1nnc(-c2ccccc2NC(=O)c2cccs2)n1	u	50µM*	1	-12
O=C(N/N=C/c1cccnc1)c1ccc([N+](=O)[O-])cc1Cl	13%	4%	-1	1
CCN1C(c2ccccc2)=C(c2ccccc2)S/C1=C/C=C1\SC(=S)N(C)C1=O	10µM*	u	0	-16
CC(=O)Nc1ccc(NC(=O)c2ccnn2C)cc1	x	x	x	18
COc1ccc(-c2cc(C(=O)O)c3ccccc3n2)c(OC)c1	9%	5%	6	-8
Cc1ccc(S(=O)(=O)N2CCOCC2)cc1NC(=O)COC(=O)c1ccc(Cl)nc1	1%	x	x	-1
N#CCSc1nc2cc(C(=O)N3CCC(C(N)=O)CC3)ccc2c2nc3ccccc3n12	21µM*	11%	6	8
O=C(NC1CCCCC1)C(c1ccc2ncccc2c1)N(Cc1cccs1)C(=O)c1cccs1 (stereo not given)	16µM*	2%	1	-13
COc1cc(C(C)=O)ccc1OCC(=O)Nc1ccccc1N1CCCC1	u	2%	x	-23
CCOc1ccc(C(=O)NC(=S)Nc2cccc(NC(=O)c3ccco3)c2)cc1[N+](=O)[O-]	23µM*	7%	0	3
O=C1CS/C(=N/N=C\c2ccn[nH]2)N1	-16%	56µM*	-1	9
CC1CCCC(C)N1S(=O)(=O)c1ccc(Cl)cc1 (stereo not given)	0%	14%	-2	13
COc1ccc(C2Nc3ccccc3C(=O)N2Cc2ccco2)cc1COc1ccccc1F (stereo not given)	18µM*	-6%	-2	0
CCn1c(CNC(=O)c2ccccc2Br)nnc1SCC(=O)Nc1nncs1	1%	-3%	14	11
Cc1cccc(NC(=O)COc2ccc(/C=C\c3[nH]c(=O)[nH]c(=O)c3[N+](=O)[O-])cc2)c1	14%	50µM*	7	11
Cc1ccc(S(=O)(=O)Oc2ccc(N3C(=O)C4C5CCC(C5)C4C3=O)cc2)cc1 (stereo not given)	8.2µM*	10%	0	-3
CC(C)c1ccc(NC(=O)C2C3C=CC(CC3)C2C(=O)O)cc1 (stereo not given)	x	x	x	15
Cc1ccc(O)c(CP(=O)(c2ccccc2)c2ccccc2)c1	-29%	4%	-4	-8
CC1CCc2c(sc(NC(=O)Cn3nc(C(F)(F)F)c4c3CCCCC4)c2C#N)C1 (stereo not given)	3%	50µM*	1	9
COc1ccc(CCNC(=O)C(=O)NCC2OCCN2S(=O)(=O)c2ccc(OC)c(OC)c2)cc1 (stereo not given)	u	15%	-5	-4
CC1Cc2ccccc2N1C(=O)CSc1nnc(Cc2ccccc2)n1CCc1ccccc1 (stereo not given)	18µM*	-11%	1	11
Cc1ccc2c(c1)N(CC(=O)OC(CC(C)C)C(=O)NC1CCCC1)C(=O)CO2 (stereo not given)	21µM*	-14%	0	9
CCOc1cc(/C=C2\COc3ccccc3C2=O)cc(Br)c1OCC(=O)N(C)C	u	50µM*	-1	-13
O=C(NCCc1ccc(Cl)cc1Cl)c1cncc(Br)c1	-1%	8%	1	4
OCC[C@H]1C[C@H](O)[C@@H](O)[C@]2(OCCc3ccccc32)O1	3%	x	x	0
SMILES	ELG1 DNA repair	Sfp PPTase inh	FBPA coupling cs	Giardia killer
CC(=O)c1ccc2noc(-c3ccccc3)c2c1	9.2µM*	-12%	-2	-27
COc1ccc(-c2csc3ncnc(N4CCN(CCO)CC4)c23)cc1	-27%	11%	-1	-1
O=[N+]([O-])c1cc([N+](=O)[O-])c2oc(-c3ccccc3)c(Br)c2c1O	u	4%	13	7
Cc1ccc(-c2nn3c(C)nnc3s2)cc1NC(=O)CSc1ccc(Cl)cc1	21µM*	3%	1	-15
O=C(O)c1ccc2[nH]c3c(c2c1)CSCC3	-1%	40µM*	-12	-19
Cc1nc2ccc(NC(=O)c3ccc([N+](=O)[O-])cc3)cc2[nH]1	u	0%	-3	-25
O=C(NCCSc1ccccn1)c1ccc(Cl)cc1	u	14%	0	9
c1ccc(-c2cc(-c3ccncc3)nc3ccc4ccccc4c23)cc1	1%	56µM*	-2	-2
C[C@H]1CN([C@@H](C)CO)C(=O)c2cc(NC(=O)NC3CCCCC3)ccc2O[C@H]1CN(C)C(=O)Nc1ccc(C(F)(F)F)cc1	u	x	x	1
CC(C)[C@H]1COCCS(=O)(=O)N1Cc1ccccc1-c1cccc(Cl)c1	-12%	x	x	-4
